Results published in PubChem BioAssay (EPA / NIEHS).
Results filed as inconclusive are left out. The source made the active and inactive calls. How the source made its calls: active means hit-call score of the fitted dose curve at least 0.9, where 1 is the maximum; inconclusive means response in the unintended direction; inactive means score below 0.9.

What was measured:
[1] = biological target: Cellular tumor antigen p53 (Homo sapiens) (UniProt P04637); assay: TOX21_p53_BLA_p2_ratio: Tox21 HCT-116 p53 Agonism Beta-lactamase Assay, Ratio, Phase 2 (AID 2283592)
Summary of the method: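 HCT116 cells carrying a p53-responsive beta-lactamase reporter were plated, incubated 5 h at 37C, then dosed with compounds in DMSO (217-fold dilution) for 16 h. CCF4-AM substrate was added for 2 h at room temperature; the 460/530 nm emission ratio gave gain-of-signal activity relative to DMSO.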

[2] = TOX21_p53_BLA_p3_viability: Viability Assessment in the Tox21 HCT-116 p53 Agonism Beta-lactamase Assay, Phase 3 (AID 2283593);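 further: cells exposed to compound for 16 h before reading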
Summary of the method: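 HCT116 cells, 4000/well, dosed 5 h after plating by pin transfer (217-fold dilution from DMSO stock) and incubated 16 h at 37C, 5% CO2. Viability read as ATP luminescence with CellTiter-Glo after 30 min at room temperature.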

[3] = biological target: Cellular tumor antigen p53 (Homo sapiens) (UniProt P04637); assay: TOX21_p53_BLA_p3_ratio: Tox21 HCT-116 p53 Agonism Beta-lactamase Assay, Ratio, Phase 3 (AID 2283596)
Summary of the method: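 HCT116 p53-bla cells (4000/well) given compound in DMSO (217-fold dilution) after 5 h, incubated 16 h at 37C. CCF4-AM substrate 2 h at room temperature; 460/530 nm emission ratio, gain fitted against DMSO.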

[4] = biological target: Cellular tumor antigen p53 (Homo sapiens) (UniProt P04637); assay: TOX21_p53_BLA_p5_ratio: Tox21 HCT-116 p53 Agonism Beta-lactamase Assay, Ratio, Phase 5 (AID 2283599)
Summary of the method: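 HCT-116 p53-bla cells (4000/well) plated 5 h, dosed with compound (217-fold DMSO dilution) for 16 h at 37 C; CCF4-AM substrate 2 h at room temperature. Activity is the 460/530 nm emission ratio (405 nm excitation), fitted in gain-of-signal direction versus DMSO.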

[5] = TOX21_p53_BLA_p5_viability: Viability Assessment in the Tox21 HCT-116 p53 Agonism Beta-lactamase Assay, Phase 5 (AID 2283600)
Summary of the method: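 Cells were plated at 4000/well, rested 5 h at 37C, then given compounds in DMSO (217-fold dilution) for 16 h at 37C, 5% CO2. Following the CCF4-AM beta-lactamase read, CellTiter-Glo was added and luminescence was read after 30 min at room temperature.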

[6] = biological target: Cellular tumor antigen p53 (Homo sapiens) (UniProt P04637); assay: TOX21_p53_BLA_p4_ratio: Tox21 HCT-116 p53 Agonism Beta-lactamase Assay, Ratio, Phase 4 (AID 2283601)
Summary of the method: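 HCT-116 p53 beta-lactamase reporter cells (4000/well) preincubated 5 h, then compound (217-fold dilution of DMSO stock) for 16 h at 37C. CCF4-AM substrate added 2 h at room temperature; 460/530 nm emission ratio fitted upward versus DMSO.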

[7] = TOX21_p53_BLA_p4_viability: Viability Assessment in the Tox21 HCT-116 p53 Agonism Beta-lactamase Assay, Phase 4 (AID 2283597);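 further: hits lower the luminescence signal meaning cytotoxicity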
Summary of the method: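 HCT116 p53-bla cells (4000/well) rested 5 h at 37C, then received compounds in DMSO (217-fold dilution) for 16 h at 37C, 5% CO2. CellTiter-Glo was added after the CCF4-AM read, and luminescence was read after 30 min at room temperature.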

[8] = biological target: PGR (gene 5241) (UniProt P06401); assay: TOX21_PR_BLA_Followup_Antagonist_ratio: Tox21 HEK293 Progesterone Receptor (PR) Antagonism Beta-lactamase Follow-Up Assay, Ratio (AID 2283934);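 further: PR-UAS-bla HEK293T cells stimulated with 1 nM R5020 agonist for 16 hr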
Summary of the method: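 Antagonist mode used 1 nM R5020 (final) as agonist on a beta-lactamase reporter line in HEK293T cells. Activity was taken from the substrate cleavage ratio after 16 hr exposure.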

[9] = TOX21_PR_BLA_Followup_Agonist_viability: Viability Assessment in the Tox21 HEK293 Progesterone Receptor (PR) Agonism Beta-lactamase Follow-Up Assay (AID 2283935);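 further: signal loss means lower viability so actives are cytotoxic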
Summary of the method: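 Multiplexed viability counter-screen: ATP-coupled luciferase signal measured after 30 min at room temperature, following 16 hr compound treatment of PR-UAS-bla HEK293T cells grown in charcoal-stripped serum.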

[10] = TOX21_PR_BLA_Followup_Antagonist_viability: Viability Assessment in the Tox21 HEK293 Progesterone Receptor (PR) Antagonism Beta-lactamase Follow-Up Assay (AID 2283936);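 further: hits lower the luminescence signal meaning cytotoxicity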
Summary of the method: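 PR-UAS-bla HEK293T cells (3,000/well, 2% charcoal-stripped FBS) given compound plus R5020 agonist, 16 h at 37C. CellTiter-Glo added after bla read, 30 min at room temperature; luminescence loss indicates cytotoxicity.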

[11] = biological target: PGR (gene 5241) (UniProt P06401); assay: TOX21_PR_LUC_Followup_Antagonist: Tox21 HEK293 Progesterone Receptor (PR) Antagonism Luciferase Follow-Up Assay (AID 2283938);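 further: curve fitted upward as signal gain over DMSO baseline despite antagonist label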
Summary of the method: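 HEK293-PR-A-luc cells were precultured 5 days in medium with 10% charcoal-stripped FBS, seeded 3,000/well, then exposed to compounds in DMSO for 16 h at 37C. Luciferase was read by ONE-Glo luminescence after 30 min at room temperature.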

[12] = TOX21_PR_LUC_Followup_Agonist_viability: Viability Assessment in the Tox21 HEK293 Progesterone Receptor (PR) Agonism Luciferase Follow-Up Assay (AID 2283941);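 further: loss of signal means cytotoxicity so actives lower viability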
Summary of the method: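 Luminescent ATP quantitation (CellTiter-Glo) serves as the read-out; a drop flags cytotoxic compounds. Cells are HEK293-PR-A-luc grown in 10% charcoal-stripped FBS, plated 3,000/well, and exposed to compound for 16 h.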

[13] = biological target: PGR (gene 5241) (UniProt P06401); assay: TOX21_PR_BLA_Followup_Agonist_ratio: Tox21 HEK293 Progesterone Receptor (PR) Agonism Beta-lactamase Follow-Up Assay, Ratio (AID 2283933)
Summary of the method: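 Agonist-mode follow-up in HEK293T cells carrying a UAS-driven beta-lactamase reporter, grown in 2% charcoal-stripped serum. Compounds act for 16 hr; activity is the ch2/ch1 cleavage ratio, with same-well CellTiter-Glo viability run in parallel.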

[14] = biological target: Thyroid hormone receptor alpha (Rattus norvegicus) + Thyroid hormone receptor beta (Rattus norvegicus) (UniProt P18113+P63059); assay: TOX21_TR_LUC_GH3_Antagonist_Followup: Tox21 GH3 Thyroid Hormone Receptor Antagonism Luciferase Follow-Up Assay (AID 2283942)
Summary of the method: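 Antagonist mode: GH3 cells seeded 1,500/well, compounds at 15 concentrations (92 uM to 5nM final) plus T3 at 1.0 nM final, 24 h at 37C. Luciferase read with ONE-Glo after 30 min at room temperature.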

[15] = biological target: THRB (gene 7068) (UniProt P10828); assay: TOX21_TRB_BLA_Antagonist_Followup_ratio: Tox21 Thyroid Hormone Receptor beta Antagonism Beta-lactamase (BLA) Follow-Up Assay, Ratio (AID 2283958)
Summary of the method: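 In this antagonist-mode follow-up, a stably integrated GAL4-TRβ LBD fusion drives a UAS-beta-lactamase reporter in HEK293T cells. Loss of ratio signal relative to DMSO after 18 h treatment indicates activity; parallel CellTiter-Glo flags cytotoxicity.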

[16] = biological target: THRB (gene 7068) (UniProt P10828); assay: TOX21_TRB_COA_Antagonist_Followup_ratio: Tox21 Thyroid Hormone Receptor beta Antagonism through Coactivator Recruitment Follow-Up Assay, Ratio (AID 2283967)
Summary of the method: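 Cell-free TR-FRET: GST-TRb LBD (5.0 nM) with fluorescein-SRC-2 peptide (200 nM) and Tb anti-GST antibody (2 nM), 0.10% BSA. 520:495 nm emission ratio normalized to DMSO (0%) and T3 (100%).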

[17] = biological target: Retinoic acid receptor RXR-alpha (Homo sapiens) (UniProt P19793); assay: TOX21_TR_RXR_BLA_Antagonist_Followup_ratio: Tox21 Thyroid Hormone Receptor beta Retinoid X Receptor alpha (RXRa) Antagonism Beta-lactamase (BLA) Follow-Up Assay, Ratio (AID 2283972)
Summary of the method: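 RXRa-UAS-bla HEK293T cells in phenol red-free DMEM with 2% charcoal-stripped FBS; compounds at 11 concentrations in triplicate, 16 h at 37C. LiveBLAzer FRET-B/CCF4-AM substrate 2 h at room temperature; read as 460:530 nm ratio versus DMSO.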

[18] = TOX21_TR_RXR_BLA_Antagonist_Followup_viability: Viability Assessment in the Tox21 Thyroid Hormone Receptor beta Retinoid X Receptor alpha (RXRa) Antagonism Beta-lactamase (BLA) Follow-Up Assay (AID 2283979)
Summary of the method: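 RXRa-bla HEK293T cells (2,500/well, phenol red-free DMEM, 2% charcoal-stripped FBS) were attached 5 h, then exposed to compounds at 11 concentrations in triplicate for 16 h at 37C. Viability measured by CellTiter-Glo ATP luminescence, bidirectional fitting versus DMSO.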

Measured: AC50

Chain of Cellular tumor antigen p53 (Homo sapiens) (P04637 whole entry, looked up): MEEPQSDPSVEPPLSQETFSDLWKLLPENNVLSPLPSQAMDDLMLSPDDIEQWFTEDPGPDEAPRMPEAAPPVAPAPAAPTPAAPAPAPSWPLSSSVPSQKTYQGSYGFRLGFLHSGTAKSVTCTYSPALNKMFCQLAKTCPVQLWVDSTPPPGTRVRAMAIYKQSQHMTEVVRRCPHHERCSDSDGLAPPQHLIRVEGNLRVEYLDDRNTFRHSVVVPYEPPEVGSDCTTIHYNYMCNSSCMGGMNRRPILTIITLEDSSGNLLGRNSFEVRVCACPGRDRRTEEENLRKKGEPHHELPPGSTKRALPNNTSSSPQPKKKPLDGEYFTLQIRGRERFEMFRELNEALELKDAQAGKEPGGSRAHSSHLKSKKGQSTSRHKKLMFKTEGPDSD
Chain of PGR (gene 5241) (P06401 whole entry, looked up): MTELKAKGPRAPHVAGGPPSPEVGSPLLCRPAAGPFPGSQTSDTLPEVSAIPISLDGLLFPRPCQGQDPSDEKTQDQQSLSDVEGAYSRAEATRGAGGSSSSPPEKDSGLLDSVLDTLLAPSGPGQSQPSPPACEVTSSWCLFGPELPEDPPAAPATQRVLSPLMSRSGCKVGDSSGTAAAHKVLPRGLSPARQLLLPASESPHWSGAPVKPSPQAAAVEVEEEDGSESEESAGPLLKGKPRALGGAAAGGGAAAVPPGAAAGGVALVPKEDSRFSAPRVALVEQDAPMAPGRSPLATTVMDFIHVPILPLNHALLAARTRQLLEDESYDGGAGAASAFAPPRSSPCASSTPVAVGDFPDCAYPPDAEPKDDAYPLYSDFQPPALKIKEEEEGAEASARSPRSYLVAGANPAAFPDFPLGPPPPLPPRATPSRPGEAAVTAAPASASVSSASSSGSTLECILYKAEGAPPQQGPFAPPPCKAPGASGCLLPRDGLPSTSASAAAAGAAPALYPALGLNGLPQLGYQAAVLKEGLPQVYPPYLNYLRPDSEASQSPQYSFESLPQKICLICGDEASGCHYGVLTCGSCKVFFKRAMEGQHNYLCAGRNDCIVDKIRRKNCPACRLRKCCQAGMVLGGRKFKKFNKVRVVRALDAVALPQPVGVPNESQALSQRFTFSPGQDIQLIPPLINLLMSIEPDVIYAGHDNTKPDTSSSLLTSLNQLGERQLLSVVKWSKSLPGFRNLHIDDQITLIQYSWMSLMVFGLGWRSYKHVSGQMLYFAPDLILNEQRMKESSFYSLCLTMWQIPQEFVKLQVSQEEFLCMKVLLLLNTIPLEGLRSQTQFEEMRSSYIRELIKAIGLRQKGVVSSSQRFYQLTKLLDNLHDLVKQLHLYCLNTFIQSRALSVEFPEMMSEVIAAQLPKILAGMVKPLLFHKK
Chain of THRB (gene 7068) (P10828 whole entry, looked up, the tested form may be a part): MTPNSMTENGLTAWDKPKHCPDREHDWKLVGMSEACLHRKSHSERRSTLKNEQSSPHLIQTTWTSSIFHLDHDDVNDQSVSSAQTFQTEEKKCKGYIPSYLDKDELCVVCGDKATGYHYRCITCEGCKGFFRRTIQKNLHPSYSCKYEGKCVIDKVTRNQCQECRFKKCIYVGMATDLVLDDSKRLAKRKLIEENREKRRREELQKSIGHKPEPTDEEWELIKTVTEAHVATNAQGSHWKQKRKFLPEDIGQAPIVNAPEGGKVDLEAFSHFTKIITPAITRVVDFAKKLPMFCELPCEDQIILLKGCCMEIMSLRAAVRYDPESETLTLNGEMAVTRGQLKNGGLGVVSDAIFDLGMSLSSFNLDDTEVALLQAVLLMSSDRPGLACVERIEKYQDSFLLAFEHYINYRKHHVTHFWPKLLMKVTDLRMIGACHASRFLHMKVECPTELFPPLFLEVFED
Chain of Retinoic acid receptor RXR-alpha (Homo sapiens) (P19793 whole entry, looked up): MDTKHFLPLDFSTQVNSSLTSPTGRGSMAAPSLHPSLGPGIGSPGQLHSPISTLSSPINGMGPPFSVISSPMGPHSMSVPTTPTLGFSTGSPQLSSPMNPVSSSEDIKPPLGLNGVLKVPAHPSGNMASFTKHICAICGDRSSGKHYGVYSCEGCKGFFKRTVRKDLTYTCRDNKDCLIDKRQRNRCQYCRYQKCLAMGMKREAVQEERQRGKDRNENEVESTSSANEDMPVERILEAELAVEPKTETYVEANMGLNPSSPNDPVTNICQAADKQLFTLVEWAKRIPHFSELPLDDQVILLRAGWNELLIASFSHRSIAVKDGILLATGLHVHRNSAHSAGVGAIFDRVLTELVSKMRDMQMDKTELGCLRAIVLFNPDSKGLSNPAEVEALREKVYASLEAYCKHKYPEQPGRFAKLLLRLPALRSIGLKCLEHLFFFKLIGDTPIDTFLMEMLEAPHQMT

COc1ccc2c(c1OC)C(=O)O[C@H]2[C@@H]1c2cc3c(cc2CCN1C)OCO3
inactive: [1] | [2] | [3] | [4] | [5] | [6]

CCN(CCO)CCn1c(Cc2ccccc2)nc2c1c(=O)n(C)c(=O)n2C
inactive: [1] | [2] | [7]

Cc1ncc2n1-c1ccc(Cl)cc1C(c1ccccc1F)=NC2
inactive: [1] | [2] | [7] | [4] | [6]

Cc1cnc[nH]1
inactive: [1] | [2] | [5] | [6]

COC(=O)C(Cl)C(=O)OC
inactive: [1] | [2] | [7] | [5] | [6]

C[C@]12CC[C@H]3[C@@H](CCC4=CC(=O)CC[C@@H]43)[C@@H]1CC[C@@H]2O
inactive: [1] | [2] | [7] | [8] | [9] | [10] | [11] | [12]

CNN
inactive: [1] | [2] | [7] | [5]

O=C(O)C(Cl)(Cl)Br
inactive: [1] | [2] | [7] | [4] | [6]

CCSCc1ccccc1OC(=O)NC
inactive: [1] | [2] | [5] | [6]

CC=CCC#N
inactive: [1] | [2] | [4] | [6]

Clc1ccc(C(Cl)(Cl)Cl)cc1Cl
inactive: [1] | [2] | [7] | [5] | [6]

Nc1n[nH]c(N)n1
inactive: [1] | [2] | [3] | [5]

ClC=CCl
inactive: [1] | [2] | [7] | [4] | [5]

Cc1nc(N)nc(N)n1
inactive: [1] | [2] | [5]

Brc1c(Br)c(Br)c(Br)c(Br)c1Br
inactive: [1] | [2] | [7] | [4] | [5]

COc1cc(CC(C)N)c(OC)cc1Br (centres undefined)
inactive: [1] | [2] | [7] | [4] | [5] | [6]

C#CC(C)(O)CC (centres undefined)
inactive: [1] | [2] | [7] | [4] | [5] | [6]

C[C@]1(O)CC[C@H]2[C@@H]3CCC4=CC(=O)CC[C@]4(C)[C@@]3(F)[C@@H](O)C[C@@]21C
inactive: [1] | [2] | [7] | [5] | [6] | [8] | [9] | [10] | [11] | [12]

C=C(C#N)CCC#N
inactive: [1] | [2] | [4] | [5] | [6]

CC(C)(C)NCC(O)c1cc(Cl)c(N)c(C(F)(F)F)c1 (centres undefined)
inactive: [1] | [2] | [7] | [4] | [5] | [6]

Cc1ccc(-c2nc3ccc(C)cn3c2CC(=O)N(C)C)cc1
inactive: [1] | [2] | [4] | [5] | [6]

COc1ccc(C(=O)N2CCCC2=O)cc1
inactive: [1] | [2] | [7] | [4] | [5]

C(CCOCC1CO1)COCC1CO1 (centres undefined)
inactive: [1] | [2] | [5] | [6]

CCCN(CCCl)c1c([N+](=O)[O-])cc(C(F)(F)F)cc1[N+](=O)[O-]
inactive: [1] | [2] | [5]

O=C(Cl)c1ccccc1F
inactive: [1] | [2] | [7] | [4] | [5]

FC(F)OC(F)(F)C(F)Cl (centres undefined)
inactive: [1] | [2] | [3] | [6]

C=C[C@H]1CN2CC[C@H]1C[C@H]2[C@H](OC(=O)OCC)c1ccnc2ccc(OC)cc12
inactive: [1] | [2] | [7] | [4] | [5] | [6]

CCN(CC)CCOC(=O)C(O)(c1ccccc1)c1ccccc1
inactive: [1] | [2] | [4] | [5]

CC[C@]1(O)CC[C@H]2[C@@H]3CCC4=CCCC[C@@H]4[C@H]3CC[C@@]21C
active: [1] 3.73 µM | [4] 7.06 µM | [6] 7.04 µM | [13] 0.686 µM | [15] 11.6 µM | [17] 14.3 µM
not listed: [3] | [9] | [10]
inactive: all other assays above
